Consider 14 compounds from PubChem BioAssay.

Test [1] is described as follows: inhibitors of TNFa-induced NFkB p65 translocation, primary screen, imaging, HUVEC, MLSMR starter and 10KST1 sets (AID 438;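 active means inhibition above 20% together with a positive visual image hit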;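 further: compound added about 3h40 before a 20 min TNFalpha stimulation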;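 on inhibition: signal is the nuclear over cytoplasmic p65 intensity ratio per well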). Particulars: HUVEC TNFa-induced p65 nuclear translocation; cell count: measured here: nuclei count (cytotoxicity indicator), at 2.08 µM; inhibition: at 2 µM, stronger effect = higher value, 0% TNFa-plus-vehicle, 100% no-TNFa wells.
Test [2] can be described thus: reduction of polyQ htt aggregates in cells – imaging, exon1htt(103Q)mCFP cells, high-content imaging, primary screen (AID 483;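 active means visual image review flags a hit and inhibition of aggregation exceeds 20%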;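 further: compound exposure lasted 3 days before fixation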;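 on nuclei count: percent of the per-plate median nuclei count of sample wells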). The note with it: exon1htt(103Q)mCFP cell line, aggregate imaging, at 2 µM; inhibition of aggregation: stronger effect = higher value; nuclei count: measured here: cell count, toxicity.
A short description of test [3]: endothelial E-selectin expression blockers – imaging, HUVEC, immunofluorescence, MLSMR starter and 10KST1 sets, primary screen (AID 487;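 active means visually confirmed hit in the image check and inhibition above 20%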;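 on inhibition: signal is fraction of cell area covered by stained E-selectin grains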;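 on nuclei count: 100% = median nuclei count of all wells on the same plate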). Particulars: HUVEC TNFalpha-induced E-selectin immunofluorescence imaging, at 2 µM; inhibition: stronger effect = higher value; nuclei count: measured here: cell number, toxicity.
For test [4], the target named is Voltage-gated potassium channel subunit beta-2 (Rattus norvegicus) (UniProt P62483). Briefly: inhibitors of rat Kvbeta2 reductase activity – biochemical, NADPH fluorescence, primary screen (AID 622;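 active means fluorescence slope higher than the sample average by over 3 SD, cut at about -0.22 in these data, passing the limit was not always enough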;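 further: slope of raw intensity against log time taken from 70 to 1610 s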). Particulars: recombinant KvBeta, 4-cyanobenzaldehyde reduction, at 10 µM, stronger effect = higher value.
The target is the same in test [5]. Briefly: enhancers of rat Kvbeta2 NADPH turnover – biochemical, NADPH fluorescence, primary screen (AID 623).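 Further: fluorescence intensity change per second fitted from 20 to 320 s.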 Particulars: Recombinant KvBeta, NADPH fluorescence decrease slope, 10 min; at 10 µM; stronger effect = lower value.
In test [6] the target is Alpha-2C adrenergic receptor (Homo sapiens) (UniProt P18825). The test can be described thus: compounds altering alpha2C-coupled GIRK flux – cell-based, HEK293 alpha2C/GIRK1/2, thallium flux, primary screen (AID 624;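 active means fluorescence slope after compound addition differing from the mean of all screened samples at 99.7% confidence, in either direction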;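 further: slope of fluorescence ratio to pre-addition baseline per second over 15 to 24 s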). The note with it: thallium flux BTC fluorescence, at 10 µM, actives lie on both sides.
Test [7] in a line: blockers of RIG-like receptor reporter activation – cell-based, Sendai virus stimulus, luciferase, 10K MLSCN set, TLR/RLR signaling modifier project, primary screen (AID 602276;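 active means inhibition at or above 50% at 10 µM; inactive means inhibition below 50%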;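 further: firefly luciferase from ISG56 promoter only with Renilla not read in this screen; 0% = Sendai virus plus DMSO and 100% = medium plus DMSO without virus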). Particulars: HEK293 RL24 IRF3 luciferase reporter, at 10 µM, stronger effect = higher value. On the technique in general: Reporter assays use an easily measured gene product as a stand-in for the process of interest.

A short description of test [8]: TLR3 IRF3 reporter activation blockers – cell-based, poly I:C stimulus, luciferase, 10K MLSCN set, primary screen (AID 602277;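 active means inhibition of the reporter signal at or above 50%; inactive means inhibition below 50%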). Particulars: HEK293-TLR3 RL24 IRF3 luciferase reporter, at 10 µM, stronger effect = higher value.

The source made the active and inactive calls.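 How the source made its calls, unless noted: active means NADPH fluorescence slope more negative than the mean of all samples by about 3 SD, 99.7% confidence; inactive means the rest.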

Chain of Voltage-gated potassium channel subunit beta-2 (Rattus norvegicus) (P62483 whole entry, looked up): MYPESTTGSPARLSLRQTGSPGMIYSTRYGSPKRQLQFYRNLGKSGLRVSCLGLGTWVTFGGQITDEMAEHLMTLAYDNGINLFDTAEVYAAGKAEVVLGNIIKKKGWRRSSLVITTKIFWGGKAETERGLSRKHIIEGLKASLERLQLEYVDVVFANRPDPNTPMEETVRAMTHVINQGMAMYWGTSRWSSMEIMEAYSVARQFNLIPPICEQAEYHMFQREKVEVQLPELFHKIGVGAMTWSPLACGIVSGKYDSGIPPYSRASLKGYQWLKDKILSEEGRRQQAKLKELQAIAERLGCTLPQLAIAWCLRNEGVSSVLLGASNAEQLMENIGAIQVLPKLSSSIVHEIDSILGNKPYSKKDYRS
Chain of Alpha-2C adrenergic receptor (Homo sapiens) (P18825 whole entry, looked up): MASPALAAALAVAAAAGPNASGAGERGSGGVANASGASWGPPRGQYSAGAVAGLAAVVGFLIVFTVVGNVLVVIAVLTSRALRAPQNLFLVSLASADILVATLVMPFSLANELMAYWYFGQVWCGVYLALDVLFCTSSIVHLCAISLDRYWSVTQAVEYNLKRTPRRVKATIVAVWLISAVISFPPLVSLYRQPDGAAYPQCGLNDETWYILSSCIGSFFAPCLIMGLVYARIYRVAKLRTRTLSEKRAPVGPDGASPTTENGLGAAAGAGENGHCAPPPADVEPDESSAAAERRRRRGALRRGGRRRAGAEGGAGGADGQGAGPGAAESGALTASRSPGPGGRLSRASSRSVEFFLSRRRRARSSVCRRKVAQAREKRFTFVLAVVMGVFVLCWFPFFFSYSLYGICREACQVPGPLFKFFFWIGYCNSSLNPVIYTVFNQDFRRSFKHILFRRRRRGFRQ

For orientation: inhibition means the relative decrease from the control value, in per cent. With `CC(C)N(O)C(=O)NC(C)(C)C`, the cell count in test [1] was determined as 496. The inhibition was 9.4% (inactive) in test [1], 42.3% (inactive) in test [3], 17.4% (inactive) in test [7] and 15% (inactive) in test [8]. Besides, the inhibition of aggregation in test [2] was -1.8% (inactive). Besides, the results for the nuclei count in test [2] and in test [3] were 106% and 103%, respectively. The fluorescence slope in test [4] is -0.494 (inactive). The NADPH fluorescence slope in test [5] is -2.2e-05 (inactive). In addition, the slope in test [6] is 0.00463 (inactive).

On to `COc1ccc(C)cc1NC(=O)c1nnn(Cc2cccc(F)c2)c1N`, for which the cell count in test [1] came to 610. In addition, the inhibition is -0.2% (inactive) in test [1], -31.3% (inactive) in test [3], 40.9% (inactive) in test [7] and 1.2% (inactive) in test [8]. Also, in test [2], the inhibition of aggregation was 6.4% (inactive). Further, the nuclei count in test [2] came out at 100%; in test [3], 127%. The fluorescence slope in test [4] is -0.513 (inactive). Further, the NADPH fluorescence slope in test [5] was -2.7e-05 (inactive). Moreover, the slope in test [6] was 0.00668 (inactive).

Regarding `COc1ccc(-c2nnn(CCc3nn[nH]n3)n2)cc1OC`, the cell count in test [1] came out at 419. Further, the inhibition is -7.7% (inactive) in test [1], -9.7% (inactive) in test [3], 8.58% (inactive) in test [7] and -8.87% (inactive) in test [8]. Moreover, in test [2], the inhibition of aggregation was 1.4% (inactive). In addition, the nuclei count in test [2] was 70.5%; in test [3], 112%. For the same compound, the fluorescence slope in test [4] is -0.561 (inactive). Moreover, the NADPH fluorescence slope in test [5] is -2.6e-05 (inactive). The slope in test [6] is 0.00328 (inactive).

For the compound `O=C(CSc1nc2ccccc2nc1SCC(=O)N1CCOCC1)N1CCOCC1`, the cell count in test [1] came to 473. Further, the inhibition was 7.6% (inactive) in test [1], -239% (inactive) in test [3], 9.88% (inactive) in test [7] and 27.5% (inactive) in test [8]. In addition, in test [2], the inhibition of aggregation was 11.3% (inactive). Also, the nuclei count in test [2] worked out at 93.3%; in test [3] it was 115%. In addition, the fluorescence slope in test [4] was -0.354 (inactive). Moreover, the NADPH fluorescence slope in test [5] was -4.2e-05 (inactive). Besides, in test [6], the slope is 0.00548 (inactive).

On to `CC(NS(=O)(=O)c1ccc(OCC(=O)N2CCOCC2)c(Cl)c1)c1ccccc1` (centres undefined), for which, in test [1], the cell count was determined as 338. Moreover, the inhibition in test [1] is -6.5% (inactive); in test [3] it was -51.1% (inactive); in test [7] it was 18.7% (inactive); in test [8] it was 12.4% (inactive). Also, in test [2], the inhibition of aggregation was 0.2% (inactive). In addition, the nuclei count stood at 104% in test [2] and 76.7% in test [3]. Besides, the fluorescence slope in test [4] is -0.409 (inactive). Besides, in test [5], the NADPH fluorescence slope is -3.1e-05 (inactive). Further, the slope in test [6] was 0.00508 (inactive).

On to `O=c1/c(=C/c2ccco2)sc2nc(-c3ccccc3Br)nn12`, for which the cell count in test [1] was 343. The inhibition was 0.2% (inactive) in test [1], -34.7% (inactive) in test [3], 16.2% (inactive) in test [7] and 18.1% (inactive) in test [8]. The inhibition of aggregation in test [2] was 14.2% (inactive). In addition, the values for the nuclei count in test [2] and in test [3] were 107% and 118%, respectively. Besides, the fluorescence slope in test [4] is -0.585 (inactive). Moreover, the NADPH fluorescence slope in test [5] was -2.3e-05 (inactive). Besides, in test [6], the slope is 0.00315 (inactive).

For `COc1cccc(NC(=O)CSc2nnc(Cc3cccn3C)n2-c2ccc(F)cc2)c1`, the cell count in test [1] amounted to 567. Moreover, the inhibition is -3.3% (inactive) in test [1], 26.6% (inactive) in test [3], -1.59% (inactive) in test [7] and 15.6% (inactive) in test [8]. Also, in test [2], the inhibition of aggregation is 38.3% (inactive). Further, the nuclei count in test [2] worked out at 85.3%; in test [3], 110%. For the same compound, the fluorescence slope in test [4] is -0.594 (inactive). In addition, the NADPH fluorescence slope in test [5] was -2.4e-05 (inactive). Also, the slope in test [6] was 0.00609 (inactive).

Regarding `O=C(CCCN1C(=O)c2ccccc2C1=O)NCc1cccnc1`, the cell count in test [1] turned out to be 709. Moreover, the inhibition in test [1] was -7.1% (inactive); in test [3], -120% (inactive); in test [7], 8.03% (inactive); in test [8], 8.47% (inactive). Besides, in test [2], the inhibition of aggregation is -4.8% (inactive). The nuclei count in test [2] is 102%; in test [3] it was 134%. Also, in test [4], the fluorescence slope is -0.42 (inactive). Besides, the NADPH fluorescence slope in test [5] is -2.4e-06 (inactive). Further, the slope in test [6] is 0.00753 (inactive).

Regarding `CC1(C)CC(=O)C(C=NCc2ccc3c(c2)OCO3)=C(O)C1`, the cell count in test [1] was 665. The inhibition was -29.5% (inactive) in test [1], -10.4% (inactive) in test [3], 13.9% (inactive) in test [7] and 19.8% (inactive) in test [8]. Moreover, the inhibition of aggregation in test [2] is 2.3% (inactive). In addition, the nuclei count in test [2] worked out at 104%; in test [3], 93.7%. For the same compound, the fluorescence slope in test [4] is -0.459 (inactive). Also, the NADPH fluorescence slope in test [5] is 3.1e-05 (inactive). Also, the slope in test [6] was 0.00553 (inactive).

Turning to `O=C(CSc1nnc(-c2ccccc2)o1)N1CCc2ccccc2C1`, the cell count in test [1] was found to be 400. In addition, the inhibition in test [1] was -4.2% (inactive); in test [3] it was -104% (inactive); in test [7] it was 7.64% (inactive); in test [8], 22.9% (inactive). Further, in test [2], the inhibition of aggregation is 2.7% (inactive). Also, the nuclei count was found to be 101% in test [2] and 121% in test [3]. Moreover, in test [4], the fluorescence slope is -0.382 (inactive). Besides, the NADPH fluorescence slope in test [5] is -6.2e-05 (inactive). In addition, the slope in test [6] is 0.00577 (inactive).

Turning to `Cc1ccc2occ(CN3CCN(c4ccccc4)CC3)c(=O)c2c1`, in test [1], the cell count amounted to 258. The inhibition was -0.8% (inactive) in test [1], -17% (inactive) in test [3], 15.8% (inactive) in test [7] and 18.1% (inactive) in test [8]. Moreover, the inhibition of aggregation in test [2] was 14.3% (inactive). Moreover, the nuclei count in test [2] came to 81.9%; in test [3] it was 93.3%. In addition, the fluorescence slope in test [4] was -0.454 (inactive). The NADPH fluorescence slope in test [5] is -1.6e-05 (inactive). Besides, the slope in test [6] is 0.00585 (inactive).

In the case of `Clc1c(CSc2nc3ccccc3o2)nc2sccn12`, the cell count in test [1] came out at 651. Also, the inhibition in test [1] was 7.3% (inactive); in test [3], -149% (inactive); in test [7] it was -56.6% (inactive); in test [8] it was -207% (inactive). In test [2], the inhibition of aggregation was 7.5% (inactive). In addition, the nuclei count in test [2] came out at 99.8%; in test [3], 89.3%. The fluorescence slope in test [4] is -0.507 (inactive). In test [5], the NADPH fluorescence slope was -4.4e-05 (inactive). Moreover, in test [6], the slope was 0.00562 (inactive).

Take `O=C(NCCSc1c[nH]c2ccccc12)c1ccco1`: the cell count in test [1] was 686. The inhibition in test [1] was -2.4% (inactive); in test [3], -15.8% (inactive); in test [7], 10.1% (inactive); in test [8], 32.9% (inactive). In test [2], the inhibition of aggregation is -13.1% (inactive). The nuclei count is 108% in test [2] and 116% in test [3]. For the same compound, the fluorescence slope in test [4] was -0.562 (inactive). For the same compound, the NADPH fluorescence slope in test [5] is -4e-05 (inactive). Besides, the slope in test [6] was 0.00591 (inactive).

For the compound `Cc1nc(-c2cccc(-c3noc(C)n3)c2)no1`, the cell count in test [1] stood at 341. Moreover, the inhibition in test [1] was 2.2% (inactive); in test [3], 11.4% (inactive); in test [7], -12.8% (inactive); in test [8], -3.56% (inactive). In test [2], the inhibition of aggregation was -8.5% (inactive). For the same compound, the nuclei count was 105% in test [2] and 108% in test [3]. Further, in test [4], the fluorescence slope was -0.473 (inactive). The NADPH fluorescence slope in test [5] was -4.9e-05 (inactive). Besides, the slope in test [6] is 0.00665 (inactive).
